Here are results for 40 compounds from PubChem BioAssay.

A number with no mark means an inactive call. The rule behind the calls is not given here.

Chain of Pantothenate synthetase (Mycobacterium tuberculosis (strain ATCC 25618 / H37Rv)) (P9WIL5 whole entry, looked up): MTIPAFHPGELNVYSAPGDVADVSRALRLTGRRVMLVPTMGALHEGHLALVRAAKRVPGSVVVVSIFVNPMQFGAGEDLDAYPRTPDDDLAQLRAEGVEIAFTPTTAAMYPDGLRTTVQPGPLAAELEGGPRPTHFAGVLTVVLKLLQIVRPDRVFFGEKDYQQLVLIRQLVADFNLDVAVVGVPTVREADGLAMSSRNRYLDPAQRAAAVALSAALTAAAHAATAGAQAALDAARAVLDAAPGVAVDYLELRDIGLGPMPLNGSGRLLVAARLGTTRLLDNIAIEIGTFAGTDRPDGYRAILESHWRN

The experiment addresses Pantothenate synthetase (Mycobacterium tuberculosis (strain ATCC 25618 / H37Rv)) (UniProt P9WIL5). Description: Recombinant Mtb pantothenate synthetase (PanC) inhibitors, coupled enzyme, confirmatory (AID 375).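 Note: 0% = full reaction with vehicle and 100% = no enzyme background.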 As to conditions: coupled enzyme assay; at 10 µM, active compounds read high.
A word on the inhibition: it is the share of the control response that was lost under treatment. Regarding `COc1ccc(-c2noc(CN3CCC(Cc4ccccc4)CC3)n2)cc1`, the inhibition was 0%.

`CC(=O)Nc1ccc(NC(=O)C(C)Oc2ccccc2F)cc1` (stereo not given): the inhibition was 0%.

With `CCCc1nnc2n1N=C(c1ccc(OC)c(OC)c1)CS2`, the inhibition is 0%.

As to `Cc1ccc2c(c1)NC(=O)C(CC(=O)NCCN(CC(C)C)CC(C)C)O2` (stereo not given), the inhibition was 2%.

For the compound `Cn1nnnc1SCc1cn2cccnc2n1`, the inhibition was 0%.

As for `Cc1ccc(C(C(=O)NC2CCCCC2)N2CCOCC2)cc1` (stereo not given), the inhibition is 0%.

In the case of `CCNC(=O)C1CC(=O)N(Cc2ccc3c(c2)OCO3)C(=Nc2ccc(F)cc2)S1` (stereo not given), the inhibition is 0%.

In the case of `Cc1ccc(N=C2NC(=O)CS2)c(C)c1`, the inhibition is 0%.

As to `O=C(O)c1cccnc1Nc1cccc(C(F)(F)F)c1`, the inhibition is 0%.

For the compound `Cc1ccc(CNC(=O)C2CCCN(S(=O)(=O)c3cnc[nH]3)C2)cc1` (stereo not given), the inhibition is 2%.

For the compound `c1ccc(CC2CCN(c3nc4ccccc4n4nnnc34)CC2)cc1`, the inhibition was 11%.

For the compound `N#Cc1cnc2sc3ccccc3n2c1=N`, the inhibition is 3%.

As to `CCCNC(=O)c1c(N)n(-c2cc(OC)cc(OC)c2)c2nc3ccccc3nc12`, the inhibition is 8%.

For `Cc1cccn2c(=O)c3cc(C#N)c(=NC(=O)c4cccnc4)n(CC4CCCO4)c3nc12` (stereo not given), the inhibition was 0%.

With `CCc1nnc(NC(=O)CSc2nnc3ncccn23)s1`, the inhibition was 11%.

Turning to `O=C1OC(N2CCN(c3ccccn3)CC2)c2ccccc21` (stereo not given), the inhibition is 0%.

As for `COc1ccc(OC)c2[nH]c(=O)c(CCNC(=O)CC(C)C)cc12`, the inhibition was 2%.

With `C=CCN1C(=O)C2(c3ccccc31)C1CCCC=C1C(C#N)=C(N)C2(C#N)C#N` (stereo not given), the inhibition is 0%.

In the case of `O=C1CCc2cc(OCCCCc3nnnn3C3CCCCC3)ccc2N1`, the inhibition is 3%.

On to `CCOC(=O)/C=C1\CC(=O)Nc2nonc2N1`, for which the inhibition is 4%.

With `CCOC(=O)c1ccccc1NC1c2ccccc2C(=O)N1C1CCN(C(=O)OCC)CC1` (stereo not given), the inhibition is 2%.

With `COC(=O)c1ccc(C)c(NS(=O)(=O)c2ccc3c(c2)OCCO3)c1`, the inhibition is 0%.

As to `N#Cc1nc(-c2ccc(Cl)cc2)oc1NCCc1ccccn1`, the inhibition is 0%.

With `C[C@]12CCC(=O)C=C1CC[C@@H]1[C@@H]2CC[C@@]2(C)[C@H]1CC[C@]2(O)C(=O)CO`, the inhibition is 0%.

As to `CCN(CC(=O)NC1CCS(=O)(=O)C1)C(=O)C(c1ccccc1)c1ccccc1` (stereo not given), the inhibition was 1%.

For the compound `CN(Cc1ccccc1)Cc1nc2c(c(=O)n(C)c(=O)n2C)n1Cc1ccc(Cl)cc1`, the inhibition was 0%.

As for `Cc1ccccc1NC(=O)C1CC(=O)N(c2ccccc2F)C1` (stereo not given), the inhibition was 1%.

Regarding `CCOc1ccc(S(=O)(=O)N2CCN(C(=O)c3cccn3C)CC2)cc1`, the inhibition was 0%.

In the case of `CCOC(=O)N1CCC(NC(=O)C2CCCN(C(=O)c3cc4sccc4n3C)C2)CC1` (stereo not given), the inhibition was 0%.

Turning to `CC1(C)CC(=O)C(C=NCc2ccc3c(c2)OCO3)=C(O)C1`, the inhibition was 5%.

On to `CC(Cc1ccc(O)c(O)c1)C(C)Cc1ccc(O)c(O)c1` (stereo not given), for which the inhibition was 0%.

For the compound `O=C(O)CCC(=O)Nc1ccc(S(=O)(=O)Nc2nccs2)cc1`, the inhibition is 0%.

Regarding `COc1cc(NC(=O)Nc2cccc(C(C)=O)c2)cc(OC)c1OC`, the inhibition was 0%.

Turning to `Cc1ccc(CSc2nc3c(c(=O)[nH]2)C(c2ccncc2)C2=C(CCCC2=O)N3)cc1` (stereo not given), the inhibition was 4%.

Consider `Cc1cc(=O)n2[nH]c(COc3ccccc3)nc2n1`, for which the inhibition is 6%.

For `O=C(CSc1ncnc2c1oc1ccccc12)Nc1ccccc1F`, the inhibition is 2%.

Regarding `O=C(c1cccc(C(=O)N2CCN(c3ccccc3)CC2)c1)N1CCN(c2ccccc2)CC1`, the inhibition is 0%.

For `Cc1c(C(=O)N2CCOCC2)oc2ccc(S(=O)(=O)N3CCCC3)cc12`, the inhibition is 0%.

In the case of `CCOC(=O)c1c(N)sn(-c2ccccc2)c1=S`, the inhibition is 5%.

For the compound `CN(C)C(CNC(=O)Nc1cccc(Cl)c1)c1cccnc1` (stereo not given), the inhibition is 0%.
